DT40 TDP1 no CPT: qHTS for Inhibitors of human tyrosyl-DNA phosphodiesterase 1 (TDP1): qHTS in cells in absence of CPT. DT40 Tdp1-/- hTDP1 cells, no CPT, ATP luminescence, 48 h. Potency, µM (highest dose often 46.2 µM), inactives show top-dose activity change, negative = growth inhibition, most hits filed as inhibitors. 420,000 compounds, 15% hits; also: potency is read from the fitted curve at half-maximal effect; nearly all actives have a fitted effect of over 55% in size
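Growth kinetics read by CellTiter-Glo luminescence after ≥48 hr at 37 °C. Cells: DT40 Tdp1-/- stably carrying human TDP1, 400 per well, compound exposure in the absence of CPT (DMSO vehicle).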
IL-1B inflam inh: qHTS for Inhibitors of Inflammasome Signaling: IL-1-beta AlphaLISA Primary Screen; THP-1 LPS/ATP IL-1B secretion, AlphaLISA, 16 h; hits give low values; activity change, % at 57.5 µM; 360,000 compounds, 4.7% hits; AID 743279, 2014; in the data active = activity change below about -50%; inconclusive = mostly about -30% to -49%
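Secreted IL-1B measured by AlphaLISA bead assay after 16 h compound exposure of THP-1 cells; compounds (final up to 57.5 uM) added 1 h before LPS (250 ng/mL) and ATP (1.25 mM) stimulation; lower signal means less secretion.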
HT1080-NT tox: qHTS for induction of synthetic lethality in tumor cells producing 2HG: qHTS for the HT-1080-NT fibrosarcoma cell line | 360,000 compounds, 1.6% hits | AID 686970, 2013 | HT-1080-NT fibrosarcoma viability, CellTiter-Glo ATP luminescence, 48 h | Potency, µM (doses to about 46.1 µM), inactives show at the highest dose activity, negative = less viability, usual class: cytotoxic;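 also: NT is the 2HG producing partner of a matched IDH1 knockdown line; potency is read from the fitted curve at half-maximal effect; 0% = DMSO-treated cells and -100% = media-only wells without cells; nearly all actives have a fitted effect of over 55% in size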
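750 cells/well, RPMI + 5% FBS; 2 h settle, compound pin-transfer, 48 h at 37 degrees C. CellTiter-Glo 10 min RT, luminescence. Normalized to DMSO and media-only wells.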
HT1080 IDH1KD tx: qHTS for induction of synthetic lethality in tumor cells producing 2HG: qHTS for the HT-1080-IDH1KD cell line; 360,000 compounds, 2% hits; Potency, µM (titrated, usually from 46.1 µM), for the others: at the top dose activity, negative = toxicity, actives largely listed as cytotoxic; HT-1080 IDH1 knockdown viability, ATP luminescence, 48 h;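 also: potency is read from the fitted curve at half-maximal effect; 0% = DMSO wells and -100% = cell-free medium wells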
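HT-1080-IDH1KD cells (IDH1 knocked down), 750/well in RPMI with 5% FBS, treated with compound 48 h at 37 degrees C. Viability by CellTiter-Glo luminescence, normalised to DMSO and no-cell wells; concentration-response curves classed.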
DT40 TDP1 CPT: qHTS for Inhibitors of human tyrosyl-DNA phosphodiesterase 1 (TDP1): qHTS in cells in presence of CPT; chicken DT40 Tdp1-/-;hTDP1 cells + 20 nM CPT, ATP luminescence, 48 h; Potency, µM (top dose mostly 46.2 µM), without a hit: top-dose activity change, negative = growth inhibition, usual class: inhibitors; 420,000 compounds, 12% hits; also: potency is read from the fitted curve at half-maximal effect; nearly all actives have a fitted effect of over 55% in size
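Chicken DT40 Tdp1-/- cells complemented with human TDP1, 400 cells/well, exposed to compounds plus 20 nM camptothecin for at least 48 h at 37 C; viability read as ATP content by CellTiter-Glo luminescence.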
ELG1 repair inh: qHTS screen for small molecules that inhibit ELG1-dependent DNA repair in human embryonic kidney (HEK293T) cells expressing luciferase-tagged ELG1. 330,000 compounds, 2.3% hits. Potency, µM (titrated, usually from 46.1 µM), inactives show at the top dose activity change, negative = inhibition, actives largely listed as inhibitors. HEK293T ELG1-luciferase reporter, luminescence, 16 h; DNA damage induced by 5-fluorouridine; also: potency is read from the fitted curve at half-maximal effect; nearly all actives have a fitted effect of over 55% in size
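Step one: seed 2,000 cells per well. Step two: pin-transfer compound or DMSO alongside 5-fluorouridine. Step three: incubate 16 hr, 37 °C, 5% CO2. Step four: add ONE-Glo, wait 30 min, read luminescence.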
* hit, by the source's call; ? = inconclusive; . = no result shown; [ ] = dose if it differs, or a comment. An excerpt weighted towards active compounds, which were near 19% of everything screened. Unless noted, calls follow the shape of the dose curve; as a rule, active = well fitted curve in the direction sought with a large enough effect; inconclusive = small, poorly fitted or top-dose-only effect, or another doubt; inactive = no such curve, though single readings can be large; an effect the other way counts as inactive or inconclusive. Unless noted, % is scaled to controls: 0 for no effect and ±100 for the full control effect.

SMILES	DT40 TDP1 no CPT	IL-1B inflam inh	HT1080-NT tox	HT1080 IDH1KD tx	DT40 TDP1 CPT	ELG1 repair inh
COc1ccc(CNC(=O)Oc2ccccc2)cc1Cl	12µM*	10	-28%	-24%	?	8%
O=C(NC1=C(NC2CCS(=O)(=O)C2)C(=O)c2ccccc2C1=O)c1ccccc1 (stereo not given)	2.3µM*	-93*	15µM*	18µM*	2.1µM*	?
CCN1C(=O)CC(N2CCN(c3ccc(C(=O)c4ccccc4)cc3)CC2)C1=O (stereo not given)	23µM*	-28	-2%	-1%	?	.
CCc1ccccc1Nc1ncnc2c1cnn2-c1ccc(C)cc1C	18µM*	.	.	.	?	.
COc1cc(C(=O)Sc2ccc(Cl)cc2)cc(OC)c1OC	12µM*	?	?	?	13µM*	-9%
O=C(/C=C\c1ccc2c(c1)OCO2)NC1CC(=O)N(c2cccc(F)c2)C1 (stereo not given)	-52%	.	.	.	?	.
O=C(CSc1ccccc1F)NCC1(N2CCCCC2)CCCCC1	22%	0	-1%	-1%	?	?
CCOC(=O)N1CCC(Nc2ccc(N3C(=O)C4CCCCC4C3=O)cc2[N+](=O)[O-])CC1 (stereo not given)	-28%	12	-1%	-9%	-22%	-26%
Cc1ccc(S(=O)(=O)N(C)CC(=O)N(C)CCOc2ccccc2)cc1	?	-6	1%	-1%	?	.
COc1ccc(-c2cnnc(N/N=C/c3c(C)nn(-c4ccccc4)c3Cl)n2)cc1	5.2µM*	-3	10%	?	3.7µM*	?
O=C(NC(=S)N1CCCCC1)c1cccs1	15µM*	-4	6%	0%	?	9%
Cc1ccccn1	0%	.	.	.	-2%	.
Cn1ncc(N=Cc2ccccc2)c1C(N)=O	-17%	16	21%	17%	0%	13%
CCc1cccc(OCC(=O)Nc2ccc(S(=O)(=O)Nc3cc(C)nc(C)n3)cc2)c1	-27%	.	.	.	-11%	.
C[C@@H]1CN([C@@H](C)CO)C(=O)c2cc(NC(=O)Nc3ccccc3)ccc2O[C@H]1CN(C)C(=O)Nc1cccc2ccccc12	18µM*	-1	15%	0%	13µM*	15µM*
CCOC(=O)c1cnc2ccc(C(=O)OC)cc2c1NCCc1ccc(OC)c(OC)c1	18µM*	35	-16%	-20%	?	15µM*
O=C(c1cc(COc2ccc(F)cc2F)on1)N1CCN(C2CCCC2)C(=O)C1	?	-4	3%	2%	?	-2%
Cc1ccc(-n2ncc3c(Nc4ccccc4C)ncnc32)cc1	16µM*	.	.	.	?	.
COc1ccc(C2c3[nH]c4ccc(OC)cc4c3CCN2C(=O)Nc2ccccc2)cc1 (stereo not given)	?	.	.	.	23µM*	.
Cc1ccc(S(=O)(=O)c2cn(CC(=O)Nc3cccc(C)c3)c3cc4c(cc3c2=O)OCO4)cc1	1%	.	.	.	3%	.
CCN(CC(=O)NC(C)(C)C)Cc1cc(=O)n2c(-c3ccccc3)csc2n1	-30%	50	9%	-3%	-1%	-7%
COc1ccc(CNc2ncnc3ccc(-c4c(C)noc4C)cc23)c(OC)c1	?	.	.	.	-7%	.
CNC1CCCN(c2c(F)cc3c(=O)c(C(=O)O)cn(C4CC4)c3c2OC)C1 (stereo not given)	-21%	.	.	.	-16%	.
O=C(N/N=C/c1ccc2c(c1)OCO2)c1ccc(NC(=O)c2ccc(F)cc2)cc1	?	-2	?	-9%	?	-8%
Cc1cc(C(=O)CSc2nnc3ccccn23)c(C)n1-c1ccccc1	23µM*	5	-2%	-3%	?	?
SMILES	DT40 TDP1 no CPT	IL-1B inflam inh	HT1080-NT tox	HT1080 IDH1KD tx	DT40 TDP1 CPT	ELG1 repair inh
Cc1noc(C)c1C(=O)Nc1ccc(-c2nnc3n2CCCCC3)cc1	-6%	-5	14%	-1%	-17%	13%
O=c1n(Cc2ccc(Cl)cc2)c2ccccc2c2nc(-c3ccccc3)nn12	?	.	.	.	-26%	.
COc1ccc(C(=O)N/N=C/c2ccc3cccc(O)c3n2)cc1	5.2µM*	-27	?	?	?	?
COc1ccc(C2=NN(S(=O)(=O)c3ccccc3)C(c3ccccc3)C2)cc1 (stereo not given)	?	-5	1%	0%	?	-24%
Cc1ccc(NC(=O)C(Cc2ccccc2)n2cccc2)c(C)c1 (stereo not given)	15µM*	.	.	.	15µM*	.
O=C(O)C(Cc1ccccc1)N1C(=O)C=CC1=O (stereo not given)	-6%	-8	9%	16%	-1%	.
COn1c(=O)c(-c2cccs2)[n+]([O-])c2ccccc21	12µM*	0	4%	10%	16µM*	?
CCCCc1ccc(NC(=O)CSc2nc3ccccc3nc2N2CCCCC2)cc1	?	.	.	.	-7%	.
COC(=O)C1=C(O)C2(C(=O)O)CC(C(=O)OC)=C(O)C(C(=O)O)(C1)C2	10µM*	.	-2%	2%	3%	14%
CCCCCCCCN1C(=O)[C@H](CC(=O)NCCCC)C[C@@]2(C(=O)OC)CC(C)(C)CC=C12	12µM*	15	?	?	10µM*	.
Nc1ccn(C2C=CC(CO)O2)c(=O)n1 (stereo not given)	8%	.	3%	-1%	-12%	.
Cc1ccnc(NC(=O)CCC(=O)N(CC(=O)NCc2ccccc2)c2ccc3c(c2)OCO3)c1	23µM*	5	-1%	20%	7.3µM*	?
Cc1cc(-c2nnc3sc(C4CCCCC4)nn23)n[nH]1	-20%	-21	19%	21%	?	8%
CCO[C@@H]1OC(C(=O)N2CCCCCCC2)=C[C@H](c2ccc(C(F)(F)F)cc2)[C@H]1CCCO	23µM*	-16	-3%	-1%	?	2%
Cc1ccc(/C=N/Nc2nc(C(C)(C)C)cs2)o1	?	?	4%	-1%	-27%	?
Cc1ccc(C(c2sc3nc(-c4ccco4)nn3c2O)N2CCN(Cc3ccccc3)CC2)cc1 (stereo not given)	-29%	.	.	.	-2%	.
O=C(NCCc1ccccc1)c1ccc(NC(=O)C2CCC2)cc1	-10%	-10	13%	6%	-17%	.

Screens from PubChem.
